Screening results deposited in PubChem BioAssay by National Center for Advancing Translational Sciences (NCATS).
Most compounds without a hit are left out; they make up all but 11% or so of the library.
PNC inhibitor – High Content Assay for Compounds that inhibit the Assembly of the Perinucleolar Compartment. PC3M PTB-GFP, PNC prevalence imaging, 16 h; hits give low values. activity change (PNC), negative = inhibition, % at 10 µM. actives 3.1% (n = 140,000);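 active = readout at or below -70, meaning at least 70% loss of cells showing the perinucleolar compartment, a nuclear body marking cancer cells; inconclusive = readout between -30 and a set limit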
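Read-out is percentage of cells bearing a perinucleolar compartment, from automated 20x imaging of fixed, Hoechst-stained PC3M PTB-GFP cells. Cells were seeded 4 h, then exposed 16 h to compound (23 nl of library stock) in duplicate plates.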
IMPase cell inh – qHTS Assay for Identifying the Cell-Membrane Permeable IMPase Inhibitors; CHO-M1 cells, IP1 accumulation, HTRF TR-FRET ratio; Inositol monophosphatase 1 (Rattus norvegicus), P97697; 120,000 tested, under 10 active; inhibition (IP1 accumulation), % at 46.1 µM; active = well fitted curve in the direction sought with a large enough effect in the signal ratio, not every such curve was filed as active; inconclusive = small, poorly fitted or top-dose-only effect, or a change in a side signal; inactive = no such curve, though single readings can be large or run the other way; the % refers to the signal ratio;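 also: cells stimulated with carbachol in lithium chloride buffer; higher means more IMPase inhibition seen as more IP1 and lower FRET ratio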
Target sequence (P97697 whole entry, looked up): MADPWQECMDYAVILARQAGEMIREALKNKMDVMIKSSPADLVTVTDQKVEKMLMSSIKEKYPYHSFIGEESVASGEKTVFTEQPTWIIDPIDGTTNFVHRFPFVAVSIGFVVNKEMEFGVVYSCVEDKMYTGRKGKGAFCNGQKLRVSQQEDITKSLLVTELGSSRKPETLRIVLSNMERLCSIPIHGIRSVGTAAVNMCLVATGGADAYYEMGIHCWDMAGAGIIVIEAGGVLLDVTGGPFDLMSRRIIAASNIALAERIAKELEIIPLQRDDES
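CHO-M1 cells (CHO stably expressing M1 receptor), compound up to 46 uM final, stimulated with carbachol (50 uM as added) in buffer with 50mM LiCl, pH 7.4, 30 min at 37C. Cytosolic IP1 read by TR-FRET; AC50 from Hill fits.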
NPSR antag – qHTS Assay for Antagonists of the Neuropeptide S Receptor: cAMP Signal Transduction. Potency, µM (titrated, usually from 38.3 µM), most hits filed as inhibitors. actives 1% (n = 220,000). Q6W5P4. CHO-NPSR cells, cAMP TR-FRET, antagonist mode; also: nearly all actives have a fitted effect of over 50% in size
Target sequence (Q6W5P4 whole entry, looked up): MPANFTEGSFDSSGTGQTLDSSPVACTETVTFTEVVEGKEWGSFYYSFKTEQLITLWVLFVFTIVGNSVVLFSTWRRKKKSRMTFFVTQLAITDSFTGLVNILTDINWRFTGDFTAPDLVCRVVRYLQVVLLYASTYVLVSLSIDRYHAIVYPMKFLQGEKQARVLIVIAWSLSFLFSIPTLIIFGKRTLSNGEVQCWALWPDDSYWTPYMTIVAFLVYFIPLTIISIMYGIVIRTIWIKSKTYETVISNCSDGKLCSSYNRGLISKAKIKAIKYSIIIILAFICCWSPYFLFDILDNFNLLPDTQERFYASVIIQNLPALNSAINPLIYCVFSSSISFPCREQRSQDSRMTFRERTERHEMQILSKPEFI
IMPase Li inh – qHTS Assay for Identifying the Cell-Membrane Permeable IMPase Inhibitors: Potentiation with Lithium. CHO-M1 cells, IP1 TR-FRET (IP-One), carbachol + lithium. Potency, µM (titrated, usually from 59.4 µM), usual class: inhibitors. actives 0.35% (n = 210,000);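 also: IP1 builds up when IMPase is blocked and the TR-FRET signal falls; nearly all actives have a fitted effect of over 50% in size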
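Test compounds were applied to CHO-M1 cells previously cultured for 16–30 h at 2000 per well. A small lithium amount accompanied them; after 30 min at 37C, IP1 was quantified by TR-FRET.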
ALDH1A1 inh – qHTS Assay for Inhibitors of Aldehyde Dehydrogenase 1 (ALDH1A1) | Aldehyde dehydrogenase 1A1 (Homo sapiens), P00352 | Potency, µM (highest dose often 75.3 µM), usual class: inhibitors | Purified ALDH1A1, NADH fluorescence, propionaldehyde substrate | actives 7.3% (n = 220,000); active = well fitted inhibition curve with a large enough effect, not every such curve was filed as active; inconclusive = small, poorly fitted or top-dose-only effect, or another doubt; inactive = no such curve, though single readings can be large or run the other way
HPGD inh – qHTS Assay for Inhibitors of HPGD (15-Hydroxyprostaglandin Dehydrogenase) | 15-hydroxyprostaglandin dehydrogenase [NAD(+)] (Homo sapiens), P15428 | purified HPGD, NADH fluorescence kinetic, PGE2 substrate | Potency, µM, actives largely listed as inhibitors | actives 4.3% (n = 150,000); active = well fitted inhibition curve with a large enough effect, not every such curve was filed as active; inconclusive = small, poorly fitted or top-dose-only effect, or another doubt; inactive = no such curve, though single readings can be large or run the other way
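20 nM HPGD preincubated 15 min at room temperature with compound in 50 mM Tris-HCl pH 8, 0.01% Tween 20. Started with 1 mM NAD+ and 30 uM prostaglandin E2; NADH fluorescence (360/450 nm) read 5 times over 30-s intervals, last minus first.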
Hits are given with their value; 0 = inactive; ? = inconclusive; - = not tested or not shown; ! = repeats disagree; [ ] = another dose, or the depositor's remark. Unless noted, calls follow the shape of the dose curve; as a rule, active = well fitted curve in the direction sought with a large enough effect; inconclusive = small, poorly fitted or top-dose-only effect, or another doubt; inactive = no such curve, though single readings can be large; an effect the other way counts as inactive or inconclusive.

SMILES	PNC inhibitor	IMPase cell inh	NPSR antag	IMPase Li inh	ALDH1A1 inh	HPGD inh
Cc1ccc(SCC(=O)NCC2CCCO2)cc1 (stereo not drawn)	-	-	0	0	0	-
Fc1ccccc1-n1[nH]nnc1=S	0	0	0	0	2.2µM	25µM
COc1cccc(C(=O)CN2CCN(S(=O)(=O)c3ccc(Br)cc3)CC2)c1	0	0	0	0	11µM	0
CC1(C)Cc2c(C#N)c(N3CCN(C(=O)c4ccccc4Cl)CC3)nc(-c3ccco3)c2CS1	0	0	?	0	?	?
CCOc1cc(C2C(C(=O)O)c3cc(OCC)c(OCC)cc3C(=O)N2C)ccc1O (stereo not drawn)	0	0	0	0	0	0
COC(=O)N/N=C/c1cc(Cl)c(OCc2ccccc2F)c(OC)c1	-	-	0	-	-	-
O=C(Cc1cccs1)N1CCN(C(=O)C2CCCO2)CC1 (stereo not drawn)	-120	0	0	0	?	0
COc1ccc2[nH]cc(CCNc3cc(-c4c(C)noc4C)ncn3)c2c1	-	-	-	0	?	-
CCN(CC)C(=O)c1sc(N)c(C(=O)OC(C)C)c1C	0	0	0	0	?	20µM
CCSC1=C(C#N)C(c2ccc3c(c2)OCO3)C2=C(CCCC2=O)N1 (stereo not drawn)	0	0	0	0	?	14µM
CSC(=NC#N)N1CCN(c2ccccn2)CC1	-	-	0	0	18µM	-
CCCOc1ccc(C2C(C(=O)OC)=C(C)N=C3SCCC(=O)N32)cc1OCC (stereo not drawn)	0	0	0	0	0	0
CN1CCN(c2cc(C(F)(F)F)nc(-c3ccccn3)n2)CC1	-	-	0	0	?	-
O=C(CSc1cnc2ccccc2n1)c1ccc(F)cc1	0	-	0	0	25.1µM	0
O=C(Nc1ccc(Cl)cn1)c1cc(S(=O)(=O)N2CCCCC2)ccc1Cl	0	0	0	0	28.2µM	0
CS(=O)(=O)N1CCc2cc(-c3csc(NC(=O)C(c4ccccc4)c4ccccc4)n3)ccc21	0	0	0	0	?	0
CCn1c(SCC(=O)c2c(N)n(C)c(=O)n(C)c2=O)nnc1-c1ccccc1	0	-	0	0	0	0
CCc1ccc(Nc2cc(=O)n(C3CCCCC3)c(=O)[nH]2)cc1	0	0	0	0	1.3µM	0
COC(=O)C(C(=O)OC)c1ccc(NC(=O)c2cccc(Cl)c2)cc1	-	-	0	0	0	-
CCc1nc(SCC(=O)Nc2nc3c(s2)CCCC3)c2ccccc2n1	0	?	0	10µM	0	0
Cc1cnc(SCc2ccc(Cl)cc2Cl)[nH]c1=O	-	-	0	-	-	-
O=C(CNC(=O)c1cccc(Cl)c1)N/N=C/C=C/c1ccccc1	?	-	0	0	0	0
CC(=O)NC(=S)Nc1ccc(NC(=O)COc2ccc(Cl)cc2)cc1	0	0	0	0	0	0
O=C(NCc1ccco1)c1nn2c(C(F)(F)F)cc(-c3cccs3)nc2c1Br	0	0	?	0	22µM	0
COc1ccccc1CNC(=O)C(C)Sc1ccc(C)cc1 (stereo not drawn)	-	-	0	0	0	-
SMILES	PNC inhibitor	IMPase cell inh	NPSR antag	IMPase Li inh	ALDH1A1 inh	HPGD inh
O=C(NCCc1ccccc1)c1ccc([N+](=O)[O-])cc1	0	0	0	0	0	0
CCN(Cc1cc2ccccc2[nH]c1=O)S(=O)(=O)c1ccccc1	0	0	0	0	?	0
COc1ccc(N2CCN(C(=O)CCc3ccc(S(=O)(=O)NCC(C)C)cc3)CC2)cc1	?	0	0	0	13µM	0
O=C(Nc1ccccc1Cl)N1CCN(c2ccccn2)CC1	0	?	0	0	?	?
Cc1ccc(N2C(=O)[C@@H]3[C@H](C2=O)[C@H]2C=CC=NN2[C@@H]3C(=O)Nc2ccccc2)cc1	-	-	0	-	25.1µM	-
Cc1cc(C)c(NC(=O)C2CCCN2C)c(C)c1 (stereo not drawn)	0	0	0	0	0	0
CCCCCOP(=O)(c1ccccc1)c1ccccc1	-108.0	-	0	0	0	0
CCC(=O)N1CCN(c2ccc(NC(=S)NC(=O)c3ccc(OC)c([N+](=O)[O-])c3)cc2)CC1	-	-	0	0	11µM	-
c1ccc(C2Oc3ccccc3C3CC(c4cccs4)=NN32)cc1 (stereo not drawn)	0	-	0	0	13µM	?
CCc1c(C#N)c(SCCC(=O)Nc2ccc(OC)cc2)nc2c1C(=O)CC(C)(C)C2	?	0	?	0	?	0
CCC(=O)NCCC(c1ccco1)c1ccccc1OC (stereo not drawn)	0	0	0	0	0	?
CCOC(=S)NC(=O)c1sc2ccccc2c1Cl	-109	0	0	?	0.35µM	0
O=c1[nH]c2cc3c(cc2cc1CN(Cc1cccnc1)Cc1nnnn1Cc1ccco1)OCCO3	0	0	0	0	?	?
COC(=O)c1sc2nc(C)nc(SCC(=O)C(C)(C)C)c2c1C	-	-	0	0	?	-
CC1(C)CC(N2CCCC2)=CC(=[N+]2CCCC2)C1	?	-	0	0	0	0
C/C(=N\NC(=O)c1ccccc1)c1cc2cc([N+](=O)[O-])ccc2oc1=O	?	0	0	0	0	25.1µM
COC(=O)c1ccc(C(NC(=O)OCc2ccccc2)/C(=C/[C@@H](C)C(=O)NCc2ccc(OC)c(O)c2)c2cccnc2)cc1 (stereo partly drawn)	-	-	-	0	0	0
CCOC(=O)c1c(NC(=O)c2ccccc2)sc2c(O)c(CN(CC)CC)ccc12	0	0	?	0	0	0
COC(=O)CSc1nc2sc3c(c2c(=O)[nH]1)CCC3	-	-	0	-	-	-
COC(=O)COc1ccc2oc(-c3ccc(OC)cc3)cc(=O)c2c1	-	0	-	-	-	-
COC(=O)c1c(NC(=O)c2ccco2)sc(C)c1C	-80.7	0	0	0	?	0
O=C(C/C=N/OCc1ccccc1F)c1cnc(-c2ccc(Cl)cc2)s1	0	0	0	0	22µM	0
CCOC(=O)c1sc2nc(CC(=O)OC)nc(N3CCN(c4ccc(OC)cc4)CC3)c2c1C	-100	0	32µM	0	0.1µM	0
COc1ccc(CCNC(=O)CC(c2ccccc2)c2cccc(C)c2O)cc1OC (stereo not drawn)	-	-	1µM	0	0	-
CCOC(=O)C1=C(Cc2ccc(F)cc2)C(=O)c2ccccc2C1=O	?	0	?	0	?	7.9µM
O=C(N/N=C/c1ccc(O)cc1)c1cccc(C(F)(F)F)c1	0	-	0	0	0	0
O=C(Cc1cccc2ccccc12)Nc1ccc(OC(F)F)c(Cl)c1	0	-	0	0	?	0
COCCCNC(=S)Nc1cc(C)c(C)cc1C	-	-	0	-	-	-
